Reference: the supplement of paper PMC12340641
Counter-ions that a name gives are not always drawn.

These compounds were tested against IKZF1 (dCK*-IKZF1 fusion in HEK293FT) (UniProt Q13422) (assay: inhibition of IKZF1 HTRF signal (DMSO = 0%, pomalidomide 10 uM = 100%); higher = lower IKZF1 protein level). Conditions: compound concentration: 5 uM, overnight (~20 h).
Summary of the method: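 HEK293FT cells stably expressing a dCK*-IKZF1 fusion (2000/well, 384-well) were treated overnight at 37 °C with 5 μM compound in single wells. They were then lysed 30 min at room temperature, and lysate was incubated overnight with a commercial HTRF total-IKZF1 antibody kit. The time-resolved FRET ratio (665/620 nm) was background-subtracted. Percent inhibition of IKZF1 signal was normalised per plate to vehicle (0%) and a reference degrader (100%).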

Sequence of IKZF1 (dCK*-IKZF1 fusion in HEK293FT) (Q13422 whole entry, looked up, the tested form may be a part): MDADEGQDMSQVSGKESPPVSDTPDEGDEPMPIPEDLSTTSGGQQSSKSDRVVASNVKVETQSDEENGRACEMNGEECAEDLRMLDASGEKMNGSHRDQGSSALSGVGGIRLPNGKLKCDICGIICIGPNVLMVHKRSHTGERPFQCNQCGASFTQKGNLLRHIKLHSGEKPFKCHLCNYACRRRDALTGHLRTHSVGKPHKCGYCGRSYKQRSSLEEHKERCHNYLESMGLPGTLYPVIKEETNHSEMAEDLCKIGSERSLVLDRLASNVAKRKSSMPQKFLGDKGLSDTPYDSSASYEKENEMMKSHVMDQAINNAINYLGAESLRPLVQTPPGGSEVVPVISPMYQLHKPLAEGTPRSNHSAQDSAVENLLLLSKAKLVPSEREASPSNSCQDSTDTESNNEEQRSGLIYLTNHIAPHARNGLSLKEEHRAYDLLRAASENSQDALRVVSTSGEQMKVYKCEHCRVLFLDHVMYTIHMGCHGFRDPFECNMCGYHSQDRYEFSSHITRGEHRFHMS

| Compound | inhibition of IKZF1 HTRF signal |
| --- | --- |
| Cc1cc([C@H](C(=O)N2C[C@H](O)C[C@H]2C(=O)N[C@@H](CC(=O)N2CCC(C#Cc3ccc(C(=O)N[C@H]4C(C)(C)[C@H](Oc5ccc(C#N)c(Cl)c5)C4(C)C)cc3)CC2)c2ccccc2)C(C)C)on1 | 9.95% |
| CO[C@@H]1[C@@H](OC2O[C@H](C)[C@@H](O[C@H]3C[C@@](C)(O)[C@@H](O)[C@H](C)O3)[C@H](N(C)C)[C@H]2O)[C@@H](CC=O)C[C@@H](C)[C@@H](O[C@H]2CC[C@H](N(C)C)[C@@H](C)O2)/C=C/C=C/C[C@@H](C)OC(=O)C[C@H]1O (stereo partly drawn) | -29.9% |
| O=C1c2ccccc2-c2n[nH]c3cccc1c23 [pyrazolanthrone] | -38.5% |
| S=C(NCc1ccc2c(c1)OCO2)N1CCN(c2ncnc3c2oc2ccccc23)CC1 [Amuvatinib (MP-470)] | -37.4% |
| Clc1ccccc1C(c1ccccc1)(c1ccccc1)n1ccnc1 [Clotrimazole] | -53.5% |
| COC(=O)Nc1ccc(-c2nc(N3CCOCC3)c3cnn(C4CCN(Cc5cccnc5)CC4)c3n2)cc1 | -7.75% |
| Oc1c(Cl)cc(Cl)c2cccnc12 | -21.5% |
| CSCC[C@H](N)C(=O)O [L-methionine] | -9.26% |
| COC(=O)Nc1nc2cc(C(=O)c3cccs3)ccc2[nH]1 [nocodazole] | -12% |
| CCc1nc(N)nc(N)c1-c1ccc(Cl)cc1 [Pyrimethamine] | -52.5% |
| O=C(CCCCCCC(=O)NO)NO | -47.9% |
| O=C(Nc1ccc(Cl)cc1)Nc1ccc(Cl)c(Cl)c1 [Triclocarban] | 15.1% |
| O=C(O)c1cc(N=Nc2ccc(O)c(C(=O)O)c2)ccc1O [Olsalazine Na] | -197% |
| CCCCCCCCCCCCCCCC[N+](C)(C)CCN(Cc1ccc(OC)cc1)c1ncccn1 [thonzonium bromide] | 21% |
| COc1nccnc1NS(=O)(=O)c1ccc(N)cc1 [sulfametopyrazine] | 6.66% |
| CN1CCN(Cc2ccc(-c3cnc4[nH]cc(-c5ccc6[nH]ccc6c5)c4c3)cc2)CC1 | -32.6% |
| COc1cccc2c1C(=O)c1c(O)c3c(c(O)c1C2=O)C[C@@](O)(C(=O)CO)C[C@@H]3O[C@H]1C[C@H](N)[C@@H](O)[C@H](C)O1 [Epirubicin Hydrochloride] | 52.4% |
| C=C1/C(=C\C=C2/CCC[C@]3(C)[C@@H]([C@H](C)CCCC(C)(C)O)CC[C@@H]23)C[C@@H](O)C[C@@H]1O [Calcitriol (Rocaltrol)] | 7.56% |
| Nc1ccc2cc3ccc(N)cc3nc2c1 | 62.9% |
| COc1ccc(CCCOC(Cn2ccnc2)c2ccc(OC)cc2)cc1 (stereo not drawn) | -18.7% |
| C=C1C(=O)O[C@@H]2C[C@@]3(C)CCC[C@H](C)C3=C[C@H]12 [alantolactone] | -31.2% |
| CCCSc1ccc2[nH]c(NC(=O)OC)nc2c1 [Albendazole] | 3.53% |
| CC[C@@]1(O)C(=O)OCc2c1cc1n(c2=O)Cc2cc3c(N)cccc3nc2-1 [9-aminocamptothecin] | 31.3% |
| CCN(CC)CCCC(C)Nc1c2ccc(Cl)cc2nc2ccc(OC)cc12 (stereo not drawn) | 57.3% |
| CCCCNC(=O)NS(=O)(=O)c1ccc(C)cc1 | -29.8% |

The compounds below were run on HEK293FT dCK*-only (assay: relative growth in counter assay (no AraC = 100%, AraC + DMSO = 0%); higher = more growth rescue independent of IKZF1). Conditions: compound concentration: 5 uM; AraC concentration: 0.3 uM; overnight pretreatment + 4 days AraC.
Summary of the method: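 In 384-well plates, 300 HEK293FT cells per well expressing an engineered kinase construct alone got 5 μM compound 2 h after seeding. After overnight at 37 °C, 0.3 μM nucleoside suicide substrate plus medium was applied for 4 days. Counting of Hoechst 33342-stained nuclei by imaging on day 5 was normalised per plate, with 100% for no-substrate wells and 0% for substrate plus vehicle.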

| Compound | relative growth in counter assay |
| --- | --- |
| CCC(=N\O)/C(C)=C/c1ccc(F)cc1 | -3.61% |
| O=C(O)c1ccc(S(=O)(=O)N(Cc2ccc(OC(F)(F)F)cc2)c2ncc(C(F)(F)F)cc2Cl)cc1 | 5.77% |
| O=C(Nc1ccc2[nH]ccc2c1)c1ccccc1 | -3.62% |
| Clc1ccc(C(Cn2ccnc2)OCc2csc3c(Cl)cccc23)c(Cl)c1 (stereo not drawn) [Sertaconazole nitrate] | -1.47% |
| Cc1noc(C)c1-c1ccc(-c2cc(C(N)=O)c(NC(N)=O)s2)c(O[C@H]2CCNC2)c1 | 4.03% |
| CCCCCCCC/C=C\CCCCCCCC(=O)NCCO [oleoylethanolamide] | 0.5% |
| Nc1nnc(-c2cccc(Cl)c2Cl)c(N)n1 | 0.9% |
| CC(C)COCC(CN(Cc1ccccc1)c1ccccc1)N1CCCC1 (stereo not drawn) [bepridil] | -3.99% |
| CO[C@H]1/C=C/O[C@@]2(C)Oc3c(C)c(O)c4c(O)c(c5c(c4c3C2=O)=NC2(CCN(CC(C)C)CC2)N=5)NC(=O)C(C)=CC=CC(C)[C@H](O)[C@@H](C)[C@@H](O)[C@@H](C)[C@H](OC(C)=O)[C@@H]1C (stereo partly drawn) [Rifabutin] | 3.92% |
| C/C(=N/Nc1nnc2c(n1)[nH]c1c(C)cccc12)c1ccccn1 | -33% |
| OC1=C(C[C@]([C@](CO)=O)(O)C[C@@H]4O[C@@]5([H])C[C@H](N)[C@H](O)[C@H](C)O5)C4=C(O)C3=C1C(C2=CC=CC(OC)=C2C3=O)=O [doxorubicin] | -35.2% |
| CCc1nc(N)nc(N)c1-c1ccc(Cl)cc1 | 3.95% |
| COc1cc([C@@H]2c3cc4c(cc3[C@@H](O[C@@H]3O[C@@H]5CO[C@@H](C)O[C@H]5[C@H](O)[C@H]3O)[C@H]3COC(=O)[C@H]23)OCO4)cc(OC)c1O [Etoposide] | -34.7% |
| Cc1cc([C@H](C(=O)N2C[C@H](O)C[C@H]2C(=O)N[C@@H](CC(=O)N2CCC(C#Cc3ccc(C(=O)N[C@H]4C(C)(C)[C@H](Oc5ccc(C#N)c(Cl)c5)C4(C)C)cc3)CC2)c2ccccc2)C(C)C)on1 | 5.85% |
| CO[C@@H]1[C@@H](OC2O[C@H](C)[C@@H](O[C@H]3C[C@@](C)(O)[C@@H](O)[C@H](C)O3)[C@H](N(C)C)[C@H]2O)[C@@H](CC=O)C[C@@H](C)[C@@H](O[C@H]2CC[C@H](N(C)C)[C@@H](C)O2)/C=C/C=C/C[C@@H](C)OC(=O)C[C@H]1O (stereo partly drawn) | -5.7% |
| O=C1c2ccccc2-c2n[nH]c3cccc1c23 [pyrazolanthrone] | -9.29% |
| S=C(NCc1ccc2c(c1)OCO2)N1CCN(c2ncnc3c2oc2ccccc23)CC1 [Amuvatinib (MP-470)] | -17.4% |
| Clc1ccccc1C(c1ccccc1)(c1ccccc1)n1ccnc1 [Clotrimazole] | 11.9% |
| COC(=O)Nc1ccc(-c2nc(N3CCOCC3)c3cnn(C4CCN(Cc5cccnc5)CC4)c3n2)cc1 | -33% |

| Compound | relative growth in counter assay |
| --- | --- |
| Oc1c(Cl)cc(Cl)c2cccnc12 | -3.56% |
| CSCC[C@H](N)C(=O)O [L-methionine] | -0.43% |
| COC(=O)Nc1nc2cc(C(=O)c3cccs3)ccc2[nH]1 [nocodazole] | -33% |
| CCc1nc(N)nc(N)c1-c1ccc(Cl)cc1 [Pyrimethamine] | 3.76% |
| O=C(CCCCCCC(=O)NO)NO | -7.76% |
| O=C(Nc1ccc(Cl)cc1)Nc1ccc(Cl)c(Cl)c1 [Triclocarban] | 3.72% |
| O=C(O)c1cc(N=Nc2ccc(O)c(C(=O)O)c2)ccc1O [Olsalazine Na] | 1.54% |
| CCCCCCCCCCCCCCCC[N+](C)(C)CCN(Cc1ccc(OC)cc1)c1ncccn1 [thonzonium bromide] | -31% |
| COc1nccnc1NS(=O)(=O)c1ccc(N)cc1 [sulfametopyrazine] | -7.5% |
| CN1CCN(Cc2ccc(-c3cnc4[nH]cc(-c5ccc6[nH]ccc6c5)c4c3)cc2)CC1 | -34.1% |
| COc1cccc2c1C(=O)c1c(O)c3c(c(O)c1C2=O)C[C@@](O)(C(=O)CO)C[C@@H]3O[C@H]1C[C@H](N)[C@@H](O)[C@H](C)O1 [Epirubicin Hydrochloride] | -34.5% |
| C=C1/C(=C\C=C2/CCC[C@]3(C)[C@@H]([C@H](C)CCCC(C)(C)O)CC[C@@H]23)C[C@@H](O)C[C@@H]1O [Calcitriol (Rocaltrol)] | 31.2% |
| Nc1ccc2cc3ccc(N)cc3nc2c1 | -35.1% |
| COc1ccc(CCCOC(Cn2ccnc2)c2ccc(OC)cc2)cc1 (stereo not drawn) | -32.6% |
| C=C1C(=O)O[C@@H]2C[C@@]3(C)CCC[C@H](C)C3=C[C@H]12 [alantolactone] | -28% |
| CCCSc1ccc2[nH]c(NC(=O)OC)nc2c1 [Albendazole] | 6.7% |
| CC[C@@]1(O)C(=O)OCc2c1cc1n(c2=O)Cc2cc3c(N)cccc3nc2-1 [9-aminocamptothecin] | -33.7% |
| CCN(CC)CCCC(C)Nc1c2ccc(Cl)cc2nc2ccc(OC)cc12 (stereo not drawn) | -34.1% |
| CCCCNC(=O)NS(=O)(=O)c1ccc(C)cc1 | 0.26% |
